Values joined by “and” are separate entries in the source; they are usually repeats but may differ in a detail not shown here. Identical values can stand only once. Results filed as inconclusive are left out. More than one record can exist for a structure, and the calls need not agree. Active and inactive are the calls of the source. The call rests on the fitted dose curve; in most records, active means well fitted inhibition curve with a large enough effect in the repeat runs; inconclusive means weak or mixed curves; inactive means no such curve, though single readings can be large or run the other way.
Target: Aromatase (Homo sapiens) (UniProt P11511)
Test: qHTS assay to identify aromatase inhibitors (AID 743083); further: nearly all actives have a fitted effect of over 55% in size
Details: MCF-7 aro ERE, testosterone-driven ERE luciferase, 24 h; series mostly up to 70.3 µM; activity, negative = inhibition: at the top concentration
On the % scale 0 is the no-effect control and ±100 the full control effect; potency means the concentration at half of the fitted maximal effect.

Chain of Aromatase (Homo sapiens) (P11511 whole entry, looked up): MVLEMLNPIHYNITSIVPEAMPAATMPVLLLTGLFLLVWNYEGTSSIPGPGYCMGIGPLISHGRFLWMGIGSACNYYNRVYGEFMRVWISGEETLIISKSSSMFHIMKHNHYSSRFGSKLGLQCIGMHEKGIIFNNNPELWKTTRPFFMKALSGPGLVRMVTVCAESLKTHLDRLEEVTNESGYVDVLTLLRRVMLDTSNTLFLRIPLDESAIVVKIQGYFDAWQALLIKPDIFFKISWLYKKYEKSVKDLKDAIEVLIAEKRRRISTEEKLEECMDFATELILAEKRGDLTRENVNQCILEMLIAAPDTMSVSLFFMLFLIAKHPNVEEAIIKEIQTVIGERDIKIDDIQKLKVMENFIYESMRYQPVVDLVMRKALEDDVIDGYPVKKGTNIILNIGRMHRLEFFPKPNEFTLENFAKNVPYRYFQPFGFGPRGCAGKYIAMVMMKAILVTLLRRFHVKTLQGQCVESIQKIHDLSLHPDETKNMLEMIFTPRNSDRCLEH

SMILES | Potency | activity, negative = inhibition
CCCCCCCCCCCC(=O)NCCCN(C)C | 43.3 µM (active) | –
CCCCCCCCCOC(=O)c1ccc(O)cc1 | 30.2 µM (active) | –
CCOC(=O)c1nc(C(Cl)(Cl)Cl)n(-c2ccc(Cl)cc2Cl)n1 | 61.1 µM (active) | –
OCc1c[nH]c2ccccc12 | 33.4 µM (active) | –
CCCCCCCCCCCCCCCC(=O)OC[C@H](O)[C@H]1OC(=O)C(O)=C1O | inactive | –
Oc1ccc(N=Nc2ccccc2)cc1 | – | 59.6% [at 95 µM] (inactive)
CSc1ccc(/C=C2/C(C)=C(CC(=O)O)c3cc(F)ccc32)cc1 | – | -8.28% (inactive)
c1cc(C(c2ccc(OCC3CO3)cc2)c2ccc(OCC3CO3)cc2)ccc1OCC1CO1 (stereo not drawn) | 68.6 µM (active) | –
CC(C)OC(=O)c1cc2c(OCC(O)CNC(C)(C)C)cccc2[nH]1 (stereo not drawn) | – | -14.4% (inactive)
CC[C@H]1O[C@]2(CC[C@@H]1C)C[C@@H]1C[C@@H](C/C=C(\C)C[C@@H](C)/C=C/C=C3\CO[C@@H]4[C@H](O)C(C)=C[C@@H](C(=O)O1)[C@]34O)O2 | 30.4 µM (active) | –
CCCCc1oc2ccc(NS(C)(=O)=O)cc2c1C(=O)c1ccc(OCCCN(CCCC)CCCC)cc1 | 29.8 µM (active) | –
CC(C)(C)c1ccc(C(=O)CCCN2CCC(OC(c3ccccc3)c3ccccc3)CC2)cc1 | – | -10.1% (inactive)
CCCCN(CCCC)c1ccc(C(=O)c2ccccc2C(=O)O)c(O)c1 | – | -6.21% [at 95 µM] (inactive)
CCCC(c1cc(C(C)(C)C)c(O)cc1C)c1cc(C(C)(C)C)c(O)cc1C | 15.5 µM (active) | –
CN(C/C=C/C#CC(C)(C)C)Cc1cccc2ccccc12 | – | -5.62% (inactive)
CC(C)(C)NC(=O)[C@@H]1C[C@@H]2CCCC[C@@H]2CN1C[C@@H](O)[C@H](Cc1ccccc1)NC(=O)[C@H](CC(N)=O)NC(=O)c1ccc2ccccc2n1 | 29.8 µM (active) and 31 µM (active) | –
Oc1c(Cl)cc(Cl)c2cccnc12 | 11.9 µM (active) | –

SMILES | Potency | activity, negative = inhibition
O=C(Nc1ccc(Oc2ccc(Cl)cc2)c(Cl)c1)c1cc(I)cc(I)c1O | – | -10.8% (inactive)
N=C1N=C(N)c2ccccc21 | 38.6 µM (active) | –
CCN(CC)CCCC(C)Nc1c2ccc(Cl)cc2nc2ccc(OC)cc12 (stereo not drawn) | – | 8.96% (inactive)
Cc1nc(-c2ccc3c(c2)CCN(CCC2CCC(NC(=O)/C=C/c4ccc(F)cc4)CC2)CC3)no1 (stereo not drawn) | – | -0.444% [at 32.5 µM] (inactive)
CN(C)c1ccc(C2(c3ccc(N(C)C)cc3)OC(=O)c3cc(N(C)C)ccc32)cc1 | – | -20.8% (inactive)
CCCCCCCCCCCC[N+](C)(C)CCCCCCCCCCCC | 17.2 µM (active) | –
CC1(C)CCC(C)(C)c2cc(C(=O)Nc3ccc(C(=O)O)cc3)ccc21 | – | -38.2% (inactive)
CC(C)=CCOc1ccc(/C=C/C(=O)c2ccc(OCC=C(C)C)cc2OCC(=O)O)cc1 | – | 18.8% (inactive)
CCCCC(CC)COP(=O)(O)OCC(CC)CCCC (stereo not drawn) | inactive | –
O=C(Nc1cccc(C(F)(F)F)c1)c1cc(Br)cc(Br)c1O | 11.9 µM (active) and 4.86 µM (active) | –
Cc1ccc(O)c(C(C)(C)C)c1 | 15.3 µM (active) and inactive | –
CCCCCOC(=O)CCCC | – | 24.4% (inactive)
Clc1ccc2n[nH]nc2c1 | – | -6.99% (inactive)
CCCCCCCCn1sc(Cl)c(Cl)c1=O | 4.86 µM (active) | –
NNc1nc(-c2ccc([N+](=O)[O-])cc2)cs1 | 43.3 µM (active) | –
O=c1[nH]sc2ccccc12 | 30.6 µM (active) | –

Source: PubChem BioAssay (Tox21)
